Where “and” joins values, the source holds several entries; their conditions need not be identical. Equal values may be shown once. Some compounds were tested as several samples or in several runs, with calls that do not always agree. Calls of active or inactive are those of the source. The calls were made as follows: active = hit-call score of the fitted dose curve at least 0.9, where 1 is the maximum; inactive = score below 0.9.
Assay: APR_HepG2_CellCycleArrest_72hr: Apredica 72-hour HepG2 Assay for Cell Cycle Arrest (AID 2282914)
Settings: high-content imaging, actives raise or lower the signal
Protocol: APR_HepG2_72hr is a cell-based, multiplexed-readout assay that uses HepG2, a human liver cell line, with measurements taken at 72 hours after chemical dosing in a 384-well plate.APR_HepG2_CellCycleArrest_72hr is one of 10 assay component(s) measured or calculated from the APR_HepG2_72hr assay. It is designed to make measurements of cell phenotype, a form of morphology reporter, as detected with fluorescence intensity signals by HCS Fluorescent Imaging technology.Data from the assay component APR_HepG2_CellCycleArrest_72hr was analyzed into 1 assay endpoint. This assay endpoint, APR_HepG2_CellCycleArrest_72hr, was analyzed with bidirectional fitting relative to DMSO as the negative control and baseline of activity. Using a type of morphology reporter, measures of all nuclear dna for gain or loss-of-signal activity can be used to understand the signaling at the pathway-level as they relate to the gene . Furthermore, this assay endpoint can be referred to as a primary readout, because this assay has produced multiple assay endpoints where this one serves a signaling function. To generalize the intended target to other relatable targets, this assay endpoint is annotated to the cell cycle intended target family, where the subfamily is arrest.
Cells were treated with dimethyl sulfoxide (DMSO) as a solvent control at a final concentration of 0.5% v/v or with compounds in DMSO with a resulting final DMSO concentration of 0.5% v/v. Compound treatment was done at concentrations of 0.39, 0.78, 1.56, 3.12, 6.24, 12.5, 25, 50, 100, and 200 uM in duplicate on each plate. Cells were treated with compounds for 1, 24, or 72 hr. Carbonyl […] m-chloro-phenylhydrazone (CCCP) and taxol were used as positive controls for mitochondrial function and cytoskeletal stability, respectively; DMSO served as the negative control for this experiment. Cells were fixed by the direct addition of 50 uL formaldehyde in Hank's Balanced Salt Solution (HBSS) to a final concentration of 3.7%. After incubation in the fixation medium for 30 min at room temperature (293-298 K), cells were rinsed twice with HBSS and treated with cell permeabilization buffer (16 uL of 0.5% Triton X-100) for 10 min at room temperature (293-298 K) before labeling. For mitochondrial membrane potential and mitochondrial measurements, pre-fixed cells were incubated with 50 uL of MitoTracker Red CMXRos (Invitrogen) at a concentration of 250 nM for 30 min before fixation. In the remaining cases, post-fixed cells were labeled by incubation with a multiplexed mixture of primary antibodies in HBSS for 60 min at room temperature (293-298 K) to detect immunoreactivity of c-Jun (1:500), phospho-histone H3 (1:100), phospho-histone H2A.x (1:200), p53 (1:400), alpha-tubulin (1:200) and Hoechst 33342 (2 ug/mL). Cells were labeled for multiplexed imaging on two separate plates: a) Hoechst 33342, MitoTracker Red, phospho-histone H3, and alpha-tubulin, and b) Hoechst 33342, phospho-histone H2A.x, and c-Jun. A final rinse with HBSS (50 uL) was performed before analysis. The primary and secondary antibodies for the proteins were phospho-histone H3 (rabbit anti-phospho-histone H3 and FITC-donkey anti-rabbit IgG), phospho-histone H2A.x (mouse anti-phospho-histone H2A.x and FITC-donkey anti-mouse IgG), c-Jun (rabbit anti-phospho-c-Jun and Cy3-donkey anti-rabbit IgG), p53 (sheep anti-p53 and Cy5-donkey anti-sheep IgG), alpha-tubulin (mouse anti-alpha-tubulin and Cy5-donkey anti-mouse IgG). These antibodies are available as the CellCiphr HepG2 assay kit (Millipore).Digital images of each well were captured using a Cellomics ArrayScan VTI (Thermo Scientific Cellomics) (0.8 NA objective, 0.63x optical coupler, and XF-93 filter set) at 20x magnification. The images were acquired using the autofocus feature of the ArrayScan instrument, which entails the following steps. First, the camera focuses on channel 1 (Hoechst 33342), where nuclei are identified. Second, a Z offset of 1 um is used for capturing mitochondria (MitoTracker Red). […]
For O=C(O)c1ccccc1, the outcome was “inactive”. For C[C@]12C[C@H](O)[C@H]3[C@@H](CCC4=CC(=O)CC[C@@]43C)[C@@H]1CC[C@@H]2C(=O)CO, the outcome was “inactive”. With N[C@@H](Cc1cc(I)c(Oc2ccc(O)c(I)c2)c(I)c1)C(=O)O the outcome was “inactive”. With Cc1nn(C)c(Oc2ccccc2)c1C=NOCc1ccc(C(=O)OC(C)(C)C)cc1 the AC50 was 19.8 µM (active). In the case of COC(=O)c1cccc(C)c1S(=O)(=O)NC(=O)Nc1nc(OCC(F)(F)F)nc(N(C)C)n1, the outcome is reported as “inactive”. With COc1nc(C)nc(NC(=O)NS(=O)(=O)c2ccccc2OCCCl)n1 the outcome was “inactive”. In the case of CCCOC(=O)c1ccc(C(=O)OCCC)nc1, the outcome is reported as “inactive”. For O=C(c1ccc(O)cc1O)c1ccc(O)cc1O, the outcome was “inactive”. In the case of CCOC(=O)C(C)Oc1ccc(Oc2nc3ccc(Cl)cc3o2)cc1 (stereo not given), the outcome is reported as “inactive”. With COC(=O)c1ccccc1C(=O)O the outcome was “inactive”. With CCOC(=O)[C@H](C)Oc1ccc(Oc2nc3ccc(Cl)cc3o2)cc1 the outcome was “inactive”. For CCC(O)=C1C(=O)CC(C(=O)O)CC1=O (stereo not given), the outcome was “inactive”. For CC(C)(C)[C@@H](O)[C@@H](Cc1ccc(Cl)cc1)n1cncn1, the outcome was “inactive”. With CCNc1nc(N)nc(Cl)n1 the outcome was “inactive”. With O=C(Nc1ccc([N+](=O)[O-])cc1Cl)c1cc(Cl)ccc1O the AC50 was 0.463 µM (active). In the case of CCCN(CCC)c1c([N+](=O)[O-])cc(C(F)(F)F)c(N)c1[N+](=O)[O-], the outcome is reported as “inactive”. In the case of N#CSCSc1nc2ccccc2s1, the outcome is reported as “inactive”. In the case of O=C(c1ccccc1)C1CCCCC1, the outcome is reported as “inactive”. For CC(C)CCCCCCc1ccc(O)cc1, the AC50 was 123 µM (active). With c1ccc2[nH]c(-c3cscn3)nc2c1 the outcome was “inactive”. For CCCCCOC(=O)COc1cc(N2C(=O)C3=C(CCCC3)C2=O)c(F)cc1Cl, the outcome was “inactive”. In the case of O=C(O)C1(C(=O)Nc2ccc(Cl)cc2Cl)CC1, the outcome is reported as “inactive”. For CCOC(=O)COc1cc(-n2ncc(C(F)(F)F)c(C)c2=O)c(F)cc1Cl, the outcome was “inactive”. With CCCOC(=O)NCCCN(C)C the outcome was “inactive”. For CCCCOCCOCCOCc1cc2c(cc1CCC)OCO2, the AC50 was 45 µM (active). For S=C([S-])NCCNC(=S)[S-].[Mn+2], the AC50 was 82.9 µM (active). For CC1(C)C(C=C(Cl)Cl)C1C(=O)OCc1cccc(Oc2ccccc2)c1 (stereo not given), the AC50 was 101 µM (active). In the case of COC(=O)c1ccc(I)cc1S(=O)(=O)NC(=O)Nc1nc(C)nc(OC)n1, the outcome is reported as “inactive”. For COC(=O)c1c(Cl)nn(C)c1S(=O)(=O)NC(=O)Nc1nc(OC)cc(OC)n1, the outcome was “inactive”. With CCOC(=O)C(C)Oc1ccc(Oc2cnc3cc(Cl)ccc3n2)cc1 (stereo not given) the outcome was “inactive”. For COC(=O)c1ccc(CNS(C)(=O)=O)cc1S(=O)(=O)NC(=O)Nc1nc(OC)cc(OC)n1, the outcome was “inactive”. For CC(=O)S[C@@H]1CC2=CC(=O)CC[C@]2(C)[C@H]2CC[C@@]3(C)[C@@H](CC[C@@]34CCC(=O)O4)[C@H]12, the AC50 was 44.1 µM (active). In the case of CCN(CC)C(=O)c1cccc(C)c1, the outcome is reported as “inactive”. For CCCCC(CC)COC(=O)c1ccccc1C(=O)O (stereo not given), the outcome was “inactive”. For CCC(C)OC(=O)N1CCCCC1CCO (stereo not given), the outcome was “inactive”. In the case of CC(C)(c1ccc(O)cc1)c1ccc(O)cc1, the outcome is reported as “inactive”. In the case of CN(C)C(=O)Nc1ccc(Cl)c(Cl)c1, the outcome is reported as “inactive”. For c1ccc(Nc2ccccc2)cc1, the outcome was “inactive”. With S=C(S)NCCNC(=S)S.[Mn+2].[S-]C([S-])=NCCN=C([S-])[S-].[Zn+2] the outcome was “inactive” and the AC50 was 53.5 µM (active) and 51.5 µM (active).
